Screening results from PubChem BioAssay.
In the library only some 2.8% were active in any assay of this set; here they are far more common.
D3 ag: activates the human D3 dopamine receptor | 410,000 tested, 0.58% active | D3R DiscoveRx beta-arrestin cells, luminescence, 90 min | AID 652048 | max activation, % | P35462; in the data active = max activation above about 30%; note: 0% is about no effect
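Agonist mode: compounds and dopamine controls were applied to plated cells for 90 min at 37 degrees C after an overnight attachment at 1500 cells/well. Luminescent read-out followed 30 - 60 minutes at room temperature with DiscoveRx detection reagent.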
pAkt inh: blocks phosphorylation of Akt. Neuro2A IGF-stimulated pAkt S473 HTRF, 20 min; active compounds read low. 360,000 tested, 0.32% active. activity change, % for hits at 50 µM. AID 651550; in the data active = activity change below about -80%; inconclusive = mostly about -51% to -80%; note: % is set by controls: 0 for no effect and ±100 for the full control effect
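Neuro2A cells in DMEM with 0.5% FBS, overnight at 37 deg C, given compound at single 50 µM final, then IGF (6 nM final) for 20 min at 37 deg C. Lysed; phospho-Akt Ser473 by HTRF after 24 h, 665/615 ratio.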
LDHA block: inhibitors of human lactate dehydrogenase A | P00338 | purified LDHA, NADH/diaphorase-resazurin fluorescence; active compounds read low | activity change, % (values are at about 110 or 230 µM) | 480,000 tested, 0.15% active | AID 1347041; in the data active = activity change below about -30%; inconclusive = mostly about -25% to -30%;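 note: plate controls were DMSO wells for no effect and wells without enzyme for full effect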
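Enzyme activity of human lactate dehydrogenase 5 (2 nM; 0.06 mM NADH, 0.2 mM pyruvate, 5 min, RT) is measured via a resazurin/diaphorase fluorescence readout of residual NADH.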
D3 antag: D3 dopamine receptor (human) antagonism; P35462; D3R cells, DiscoveRx beta-arrestin luminescence, antagonist mode; active compounds read low; max response, negative = inhibition, %; 360,000 tested, 2.5% active; in the data active = max response below about -50%; inconclusive = no clear call, values can overlap the other calls; note: % is set by controls: 0 for no effect and ±100 for the full control effect
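Cells plated overnight at 1500 cells/well, then exposed to library compounds with dopamine controls for 90 minutes at 37 degrees C. DiscoveRx reagent added for 30–60 minutes at room temperature; luminescence read, quantitative HTS format.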
RGS4 inh: inhibitors of human regulator of G protein signaling 4. Transcreener GDP fluorescence polarization, RGS4-accelerated GTP hydrolysis. Potency, µM (titrated, usually from 114 µM), for inactives: at the highest dose activity change, negative = inhibition, usual class: inhibitors. P49798. AID 504845. 390,000 tested, 0.039% active; active = well fitted inhibition curve with a large enough effect; inconclusive = small, poorly fitted or top-dose-only effect; inactive = no such curve, though single readings can be large or run the other way; note: potency is the fitted concentration of half-maximal effect; % is set by controls: 0 for no effect and ±100 for the full control effect; nearly all actives have a fitted effect of over 75% in size
Target sequence (P49798 whole entry, looked up): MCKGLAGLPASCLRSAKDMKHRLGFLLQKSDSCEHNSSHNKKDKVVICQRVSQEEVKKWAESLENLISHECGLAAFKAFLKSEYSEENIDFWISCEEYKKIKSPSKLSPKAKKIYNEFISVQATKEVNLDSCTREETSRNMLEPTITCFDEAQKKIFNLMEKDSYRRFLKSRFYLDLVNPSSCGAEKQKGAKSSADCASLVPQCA
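MLSMR compounds (23 nl, pin-transferred) preincubated 10 min at room temperature with a 500nM (2x) first reagent, then RGS4 at 900nM (2x) plus Transcreener GDP mix added; fluorescence polarization (620/688 nm) read before and after 90 min at 30 °C.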
PI4K2A inh: PI4K2A (human) kinase inhibition. activity change, negative = inhibition, % at 76.9 µM. purified PI4K2A, ADP-Glo luminescence, 1 h; active compounds read low. 420,000 tested, 0.13% active. AID 1346378. Q9BTU6; in the data active = activity change below about -50%; inconclusive = mostly about -30% to -49%;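 note: -100% = wells without enzyme as full effect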
Target sequence (Q9BTU6 whole entry, looked up): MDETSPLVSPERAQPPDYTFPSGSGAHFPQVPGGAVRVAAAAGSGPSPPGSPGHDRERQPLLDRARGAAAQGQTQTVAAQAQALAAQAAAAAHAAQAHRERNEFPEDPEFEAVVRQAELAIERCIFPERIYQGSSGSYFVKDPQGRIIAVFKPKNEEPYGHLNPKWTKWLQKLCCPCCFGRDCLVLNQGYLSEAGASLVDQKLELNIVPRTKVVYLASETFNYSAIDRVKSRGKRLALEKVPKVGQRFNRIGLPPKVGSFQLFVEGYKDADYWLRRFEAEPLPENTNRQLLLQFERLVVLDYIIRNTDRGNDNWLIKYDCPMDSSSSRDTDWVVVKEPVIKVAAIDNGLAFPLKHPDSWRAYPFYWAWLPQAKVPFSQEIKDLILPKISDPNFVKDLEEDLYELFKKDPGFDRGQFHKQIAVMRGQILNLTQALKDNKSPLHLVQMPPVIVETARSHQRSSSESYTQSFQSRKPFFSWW
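PI4K2A activity was measured by ADP-Glo luminescence: enzyme (4 ug/mL stock) and phosphatidylinositol (1.2 mM stock) in Tris pH 7.5/MgCl2/EGTA/Triton X-100 buffer were reacted with ATP (300 microM stock) for one hour at ambient temperature.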
Numbers without * were called inactive; ! = not confirmed by another sample.

Results for CCCC1CCc2c(sc(NC(=O)c3cccs3)c2C(N)=O)C1 (centres undefined) ?
D3 ag: 20; pAkt inh: inactive; LDHA block: -2; D3 antag: -94*; RGS4 inh: 20%; PI4K2A inh: -1

What do the screens show for `COc1cc2sc3cc(NCc4ccc5c(c4)OCO5)ccc3c(=O)c2cc1OC`?
D3 ag: 41*; pAkt inh: inactive; LDHA block: 0; D3 antag: 66; RGS4 inh: 4%; PI4K2A inh: -5

How did OCCC1CN(Cc2cccc(C(F)(F)F)c2)CCN1Cc1ccccc1 (centres undefined) do in these assays?
D3 ag: -13; pAkt inh: inactive; LDHA block: 4; D3 antag: -72*; RGS4 inh: -5%; PI4K2A inh: -2

How did CSCCC(C(=O)Nc1c(C)cccc1C)n1c(-c2ccc(-c3ccccc3)cc2)nc2ccccc21 (centres undefined) do in these assays?
D3 ag: 0; pAkt inh: inactive; LDHA block: -2; D3 antag: 1; PI4K2A inh: 10

What do the screens show for `CCC(NC(=O)CCc1ncc(-c2ccccc2F)o1)c1ccc(OC)cc1` (centres undefined)?
LDHA block: -4

What do the screens show for `COc1ccc(Br)cc1CN1CCCC(C(=O)N2CCCCCC2)C1` (centres undefined)?
D3 ag: -17; pAkt inh: inactive; LDHA block: -33*; D3 antag: inconclusive; RGS4 inh: inconclusive; PI4K2A inh: -6

Results for O=C(COc1ccc2cc(Br)ccc2c1)N1CCCC1 ?
D3 ag: 1; pAkt inh: inactive; LDHA block: -18; D3 antag: -10; RGS4 inh: 5%; PI4K2A inh: -6

What do the screens show for `CCOC(=O)C1=C(C)NC(=O)CC1c1cc2c(cc1Br)OCO2` (centres undefined)?
D3 ag: 4; pAkt inh: inactive; LDHA block: 2; D3 antag: -51*; RGS4 inh: -9%; PI4K2A inh: 0

How did CCc1nc2c(OCc3cc(Cl)cc(Cl)c3)cccn2c1N(C)C(=O)c1ccc(OC)cc1 do in these assays?
D3 ag: -11; pAkt inh: inactive; LDHA block: -4; D3 antag: -63*; PI4K2A inh: 3

How did O=C(NCCCN1CCN(c2ccc(F)cc2)CC1)C1CCCN(c2ncnc3c2nc2n3CCCCC2)C1 (centres undefined) do in these assays?
D3 ag: -11; pAkt inh: inactive; LDHA block: -1; D3 antag: -55*; RGS4 inh: -19%; PI4K2A inh: 2

Results for CN(CC/C=C1/c2ccccc2CSc2ccccc21)CCCO ?
D3 ag: -17; pAkt inh: inactive; LDHA block: -1; D3 antag: inconclusive; RGS4 inh: 8%; PI4K2A inh: 0

Results for Cc1ccc(CN2CCN(CCCn3cnc4c(OCc5ccccc5)ncnc43)CC2)cc1 ?
D3 ag: -64; pAkt inh: inactive; LDHA block: -6; D3 antag: -53*; RGS4 inh: -12%; PI4K2A inh: -4

What do the screens show for `O=C(NCc1ccccc1)C1c2ccccc2OCC(=O)N1Cc1cccnc1` (centres undefined)?
D3 ag: -5; pAkt inh: inactive; LDHA block: -3; D3 antag: -61*; PI4K2A inh: -2

What do the screens show for `Cc1nn(CC(=O)NCCCN2CCN(Cc3ccccc3)CC2)c(=O)c2cc(-c3ccccc3)nn12`?
D3 ag: -17; LDHA block: -4; D3 antag: -66*; RGS4 inh: 1%; PI4K2A inh: 2

What do the screens show for `CC1CCN(C(=O)CSc2nnc(CNC(=O)c3ccccc3F)n2C)CC1`?
LDHA block: 4

How did CC(=O)N1CCC2(CC1)OC(=O)C(C)=C2C(=O)NCCN1CCOCC1 do in these assays?
LDHA block: -8

What do the screens show for `Cc1cc(NC(=O)CCN2CCC(C)CC2)ccc1Br`?
D3 ag: -4; pAkt inh: inactive; LDHA block: -11; D3 antag: -106*; RGS4 inh: 16%; PI4K2A inh: -3

Results for CC(C)c1ccc(S(=O)(=O)/N=C2\C=C(NS(=O)(=O)c3ccccc3)C(=O)c3ccccc32)cc1 ?
D3 ag: -16; pAkt inh: inactive; LDHA block: 40; D3 antag: inconclusive; RGS4 inh: inconclusive; PI4K2A inh: -15

Results for COc1c(Br)cc(Br)cc1C(=O)O ?
D3 ag: 37*; pAkt inh: inactive; LDHA block: -5; D3 antag: -13; RGS4 inh: 13%; PI4K2A inh: 2

What do the screens show for `CCN(Cc1ccccc1)C(=O)Nc1ccc2c(C)cc(=O)oc2c1`?
LDHA block: 3

How did COc1cc(CN2CCC(C(O)(c3ccccc3)c3ccccc3)CC2)ccc1OCc1ccccc1 do in these assays?
LDHA block: 4

What do the screens show for `COc1ccc(CCNC2CCC(c3ccccc3)CC2)cc1` (centres undefined)?
D3 ag: -8; pAkt inh: inactive; LDHA block: 0; D3 antag: -65*; RGS4 inh: -21%; PI4K2A inh: -2

How did CCc1ccc2c(CN3CCN(S(=O)(=O)c4cccs4)CC3)cc(=O)oc2c1 do in these assays?
D3 ag: -6; pAkt inh: inactive; LDHA block: 0; D3 antag: -75*; RGS4 inh: -14%; PI4K2A inh: -1

How did COc1ccc(CNC(=O)[C@H](C)N2C(=O)N3CCc4c([nH]c5ccc(OC)cc45)[C@@]3(C)C2=O)cc1 do in these assays?
D3 ag: -1; pAkt inh: inactive; LDHA block: -4; D3 antag: 0; RGS4 inh: 11%; PI4K2A inh: 4

Results for CCOc1ccc(C2NC(=O)C(C#N)=C(S)N2c2ccc(OC)cc2)cc1OC (centres undefined) ?
D3 ag: 0; pAkt inh: inactive; LDHA block: -5; D3 antag: -68*; RGS4 inh: inconclusive; PI4K2A inh: -9

What do the screens show for `CN(CC(=O)N(C)c1ccccc1C(=O)NCc1ccco1)Cc1ccc(F)cc1`?
LDHA block: -6

What do the screens show for `CCc1ccc2oc(=O)cc(CN3CCN(CC)CC3)c2c1`?
LDHA block: -5

How did Cc1oc(-c2cccs2)nc1CC(=O)NCc1ccc2c(c1)OCO2 do in these assays?
LDHA block: -5
